The panel holds about 83,000 compounds, 20% with a hit somewhere; the sample as a whole holds those more often.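 Testing used 96-well plates and a 48-hour single-concentration exposure. Example: -40 means 40% of the starting cells died.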 Values without a mark were called inactive. Calls of active or inactive are those of the source. The calls were made as follows: active = growth percent below 10; inactive = the rest.

For the assay, the system named is SF-268 CNS. The experiment in a line: NCI-60 one-dose screen, 48 h (100 = growth as untreated, 0 = no growth, -100 = all killed). Particulars: 10 µM unless noted.
As for `COc1cc2[nH]c(C(=O)c3cc(OC)c(OC)c(OC)c3)c(N)c2cc1C#CC1CC1`, the growth was 40.7%.

Regarding `COc1cc2c(cc1OC)C(=O)/C(=C/c1cc(-c3ccc4c(c3)OCO4)n[nH]1)C2`, the growth was -53.4% (active).

Consider `NS(=O)(=O)c1ccc(CCNC(=O)/C=C/c2ccc(Cl)cc2)cc1`, for which the growth is 95.6%.

In the case of `C/C(=N/NC(N)=S)C(=O)O`, the growth is 101%.

In the case of `Cc1ccc(-c2ccc(Nc3ccccc3)nn2)cc1S(N)(=O)=O`, the growth is 97.4%.

On to `CCC(c1ccc(OC)cc1)C(CC)c1ccc(O)c(CN2CCCCC2)c1` (stereo not drawn), for which the growth is 86.1%.

Turning to `COc1cc(-c2cc(-c3nc4ccc(F)cc4[nH]3)[nH]n2)cc(OC)c1OC`, the growth was 36.4%.

As to `COc1cccc(NC(=O)c2sc3nc4c(cc3c2N)C(=O)CCC4)c1`, the growth is 39.2%.

As to `NC1(N)C=CC2=C(C=C1)C1(N)C3=C(C=CC(N)(N)C=C3)N2C2(N)C3=C(C=CC(N)(N)C=C3)N1C1=C2C=CC(N)(N)C=C1`, the growth is 86.8%.

In the case of `COc1ccc(-c2nc3ccccn3c2-c2nc3ccc(Cl)cc3[nH]2)cc1`, the growth was 112%.

Turning to `O=c1c(CNc2ccc(S(=O)(=O)Nc3nccs3)cc2)coc2ccccc12`, the growth is 113%.

Regarding `CN1CCN(c2nc(-c3cccc4ccccc34)nc3sc4c(c23)CCCCCC4)CC1`, the growth was 82%.

Regarding `COc1ccc2nc(-c3cc(-c4cc(OC)c(OC)c(OC)c4)n[nH]3)[nH]c2c1`, the growth is 10.7%.

Regarding `COc1cccc(-c2nn(-c3ccccc3)cc2-c2ccnc(NCCNS(=O)(=O)c3ccc(Cl)cc3)c2)c1`, the growth is 45.7%.

Turning to `O=S(=O)(NCCNc1cc(-c2cn(-c3ccccc3)nc2-c2cccc(O)c2)ccn1)c1ccc(C(F)(F)F)cc1`, the growth was 50%.

Consider `Cc1cc(C)c(NC(=O)c2sc3nc4c(cc3c2N)CCCC4)c(C)c1`, for which the growth is 48.8%.

Turning to `C/C(=N\Nc1cc(C)c2ccccc2n1)c1ccccn1`, the growth is -6.64% (active).

Take `C=C1C(=O)O[C@H]2[C@H]1CC/C(Cn1cc(-c3ccc(OC)cc3)nn1)=C\CC[C@@]1(C)O[C@@H]21`: the growth is 12.7%.

For `COC(=O)[C@]12CC[C@@H](C)[C@H](C)[C@@H]1C1=CC[C@@H]3[C@@]4(C)C[C@@H](OC(C)=O)[C@H](OC(C)=O)[C@@](C)(COC(C)=O)[C@@H]4[C@H](O)C[C@@]3(C)[C@]1(C)CC2`, the growth is 23.4%.

As to `COc1cccc(-c2nn(-c3ccccc3)cc2-c2ccnc(NCCCNS(=O)(=O)c3ccc(Cl)cc3)c2)c1`, the growth was 56.1%.

In the case of `O=c1c(CNc2ccc(S(=O)(=O)Nc3ncccn3)cc2)coc2ccccc12`, the growth is 108%.

Consider `COc1ccc(-c2cc(/C=C/C(=O)c3ccc(OC)c(OC)c3)[nH]n2)cc1`, for which the growth was 7.76% (active).

As for `C#Cc1cc2c(N)c(C(=O)c3cc(OC)c(OC)c(OC)c3)[nH]c2cc1OC`, the growth was 49.6%.

For `O=S(=O)(NCCNc1cc(-c2cn(-c3ccccc3)nc2-c2cccc(O)c2)ccn1)c1ccc(F)cc1`, the growth was 40.4%.

Regarding `c1ccc2[nH]c(-c3cc(-c4ccc5c(c4)OCO5)n[nH]3)nc2c1`, the growth is 70.5%.

As to `COc1cccc(-c2nn(-c3ccccc3)cc2-c2ccnc(NCCCNS(=O)(=O)c3cccc(F)c3)c2)c1`, the growth was 46.8%.

As to `COc1cc(-c2cc(-c3nc4cc(Cl)c(Cl)cc4[nH]3)[nH]n2)cc(OC)c1OC`, the growth was 96.5%.

Consider `Oc1cc(/C=C/c2nc(N3CCOCC3)c3cc(Cl)c(Cl)cc3n2)cc(O)c1O`, for which the growth was 108%.

As for `Cc1cc(Nc2ccc(F)cc2)nc(N2CCN(c3ccnc4cc(Cl)ccc34)CC2)n1`, the growth is 36.2%.

Turning to `COc1ccc(/C=C/C(=O)NCC(C)O)cc1` (stereo not drawn), the growth was 94%.

`COc1ccc(-c2cc(/C=C/C(=O)c3ccc(N)cc3)[nH]n2)cc1`: the growth was 17%.

Take `CSc1ccc(N(C)c2nc(C)nc3c2CCC3)cc1`: the growth is 26.9%.

As to `OCCNc1nc(Nc2ccc(Cl)c(Cl)c2)nc2ccccc12`, the growth is 48.6%.

As to `COc1cc(-c2cc(-c3nc4ccccc4[nH]3)[nH]n2)cc(OC)c1OC`, the growth was 72.5%.

Take `O=C1CCN2C(=O)Nc3ccccc3C2C1` (stereo not drawn): the growth is 110%.

Consider `Cc1[c-]onc1C.Cc1[c-]onc1C.[Ag].[Ag].[NH-]S(=O)(=O)c1ccc(N=Nc2cc(N=Nc3ccc(S([NH-])(=O)=O)cc3)c3c(NC(=O)C(Cl)Cl)cccc3c2OC(=O)C(Cl)Cl)cc1`, for which the growth is 84.5%.

For `Clc1ccc(Cn2cc(-c3nc4ccc(Br)nc4n3Cc3ccc(Cl)cc3)c3cccnc32)cc1`, the growth was 89.2%.

In the case of `COC(=O)[C@]12CC[C@@H](C)[C@H](C)[C@@H]1C1=CC[C@@H]3[C@@]4(C)C[C@@H](OC(C)=O)[C@H](O)[C@@](C)(COC(C)=O)[C@@H]4[C@H](O)C[C@@]3(C)[C@]1(C)CC2`, the growth is -71.9% (active).

Source of the values: PubChem BioAssay (NCI).
